The whole screen tested about 63,000 compounds, of which about 1,100 (1.7%) were called active.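 The calls were made as follows: active = compounds whose percent cytotoxicity in the single-dose primary screen, scaled between solvent and toxic-drug controls, exceeds 50; inactive = the rest.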 Shown is part of a subset that was picked to be rich in actives. Entries with a potency or affinity are not part of this list.
Assay: cytotoxicity in KRAS-transformed pancreatic duct cells, primary screen, cell-based, fluorescence, HTS (AID 431);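 also: 0% = DMSO solvent wells and 100% = doxorubicin-treated wells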
Conditions: HPDE-C7K KRASV12 cells, Alamar Blue viability, 48 h; at 10 µM; hits give high values
In the case of `CCOC(=O)C1CCCN(C(=O)c2cccs2)C1` (configuration not stated), the cytotoxicity is reported as 2.4% (inactive). In the case of `C=CCNc1oc(Cc2cccc3ccccc23)nc1C#N`, the cytotoxicity is reported as -8.6% (inactive). With `O=C(Nn1c(C2CC2)nc2ccccc2c1=O)c1ccco1` the cytotoxicity was -1.6% (inactive). For `COc1ccc(N(C(=O)c2cccc(OC)c2OC)C2C=CS(=O)(=O)C2)cc1` (configuration not stated), the cytotoxicity was -2.9% (inactive). With `COc1ccc(C(=O)C(c2ccccc2)N2CCOCC2)cc1` (configuration not stated) the cytotoxicity was -2.4% (inactive). In the case of `O=C(c1ccc(COc2ccccc2Cl)o1)N1CCN(c2ccccc2)CC1`, the cytotoxicity is reported as 24% (inactive). For `COC(=O)C1=C(C)n2nnnc2NC1c1cc2ccccc2o1` (configuration not stated), the cytotoxicity was 4.4% (inactive). For `CCOC(=O)C1=C(c2ccccc2)NC(SCC(=O)Nc2ccccc2C)=C(C#N)C1c1ccco1` (configuration not stated), the cytotoxicity was 39% (inactive). In the case of `Cc1c(C(=O)Nc2ccc(C(=O)O)cc2)cnn1C`, the cytotoxicity is reported as 7.2% (inactive). For `Cc1ccc(C2c3c(oc4cc(C)c(C)cc4c3=O)C(=O)N2CCCN2CCOCC2)cc1` (configuration not stated), the cytotoxicity was -5.4% (inactive). For `Cc1n[nH]c(C)c1S(=O)(=O)N1CCCC(C(=O)NC2CCCCC2)C1` (configuration not stated), the cytotoxicity was -3.4% (inactive). In the case of `Cc1cc(O)c(-c2cc(C(=O)Nc3ccc(S(=O)(=O)N4CCOCC4)cc3)[nH]n2)cc1C`, the cytotoxicity is reported as 6.5% (inactive). With `COC(=O)C(C(=O)OC)=C(/C=C/N(C)C)N(C)C` the cytotoxicity was 0.2% (inactive). In the case of `Cc1c(-c2nc(N)nc(Nc3ccc(F)cc3)n2)oc2ccccc12`, the cytotoxicity is reported as 12% (inactive). For `Nc1c(S(=O)(=O)c2cccc(Cl)c2)c2nc3ccccc3nc2n1/N=C/c1ccc(O)c(O)c1`, the cytotoxicity was 126% (active). With `CCCCNC(=O)C(C#N)c1nc2ccccc2nc1N1CCCC1` (configuration not stated) the cytotoxicity was -16.3% (inactive). In the case of `COc1cccc(NC(=O)CN2CCN(S(=O)(=O)c3ccc(C(C)C)cc3)CC2)c1`, the cytotoxicity is reported as -4.2% (inactive). With `COc1ccc(C2=NOC(C(=O)NCc3ccc(F)cc3)C2)cc1` (configuration not stated) the cytotoxicity was 43% (inactive). In the case of `CCOC(=O)C1=CN(C)C=C(C(=O)OCC)C1c1ccsc1`, the cytotoxicity is reported as 6.2% (inactive). With `COc1cc(C2C(C#N)=C(N)Oc3cc(N)ccc32)cc(OC)c1OC` (configuration not stated) the cytotoxicity was 54.9% (active). With `O=C1N(CN2CCN(c3cccc(Cl)c3)CC2)c2ccccc2C12OCCCO2` the cytotoxicity was 0% (inactive). With `C=CCn1c(=O)c(C(=O)Nc2nnc(C)s2)c(O)c2ccccc21` the cytotoxicity was 9.1% (inactive). With `c1ccc(-c2oc3ncnc(NCCN4CCOCC4)c3c2-c2ccccc2)cc1` the cytotoxicity was 42% (inactive). In the case of `Cc1ccccc1Nc1cc2ccccc2c(=O)[nH]1`, the cytotoxicity is reported as 73.3% (active). In the case of `CN(C)CC(=O)Nc1cc(C(F)(F)F)ccc1Cl`, the cytotoxicity is reported as -7.9% (inactive). In the case of `CCn1c(SCC(=O)Nc2nc(-c3ccc(C)cc3)cs2)nnc1-c1ccccc1O`, the cytotoxicity is reported as 46.4% (inactive). With `Cc1cc(NC(=O)COc2ccc(N(C)S(=O)(=O)c3ccccc3)cc2)no1` the cytotoxicity was -0.8% (inactive).
